Tb PFK inh: qHTS Assay to Find Inhibitors of T. brucei phosphofructokinase; ATP-dependent 6-phosphofructokinase (Trypanosoma brucei brucei), O15648; T. brucei PFK, ADP-Glo luminescence; Potency, µM (titrated, usually from 57.5 µM), for the others: at the highest dose activity, negative = inhibition, hits mostly inhibitors; actives 0.17% (n = 330,000); AID 485367, 2010;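 also: 0% = uninhibited 1x PFK enzyme wells and -100% = no-enzyme wells; nearly all actives have a fitted effect of over 60% in size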
Target sequence (O15648 whole entry, looked up): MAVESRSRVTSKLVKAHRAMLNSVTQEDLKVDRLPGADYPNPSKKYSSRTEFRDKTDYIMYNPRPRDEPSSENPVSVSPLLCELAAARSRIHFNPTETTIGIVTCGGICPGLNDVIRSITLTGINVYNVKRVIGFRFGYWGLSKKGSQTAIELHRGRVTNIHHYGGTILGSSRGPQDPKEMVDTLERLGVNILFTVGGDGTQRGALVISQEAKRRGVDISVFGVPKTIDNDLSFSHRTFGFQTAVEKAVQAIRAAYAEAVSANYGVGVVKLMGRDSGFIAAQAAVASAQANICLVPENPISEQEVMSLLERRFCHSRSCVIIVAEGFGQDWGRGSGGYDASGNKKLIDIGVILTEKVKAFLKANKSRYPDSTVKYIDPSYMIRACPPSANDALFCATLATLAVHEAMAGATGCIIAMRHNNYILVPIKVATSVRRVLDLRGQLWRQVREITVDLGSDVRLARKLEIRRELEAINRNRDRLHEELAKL
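PFK 1.25 nM, F6P 0.5 mM, ATP 0.1 mM, 0.1 M TEA pH 8.0, 5 mM MgCl2, 0.01% Tween20, 0.1% BSA; 45 min RT. ADP-Glo readout. qHTS titration up to 57 uM; curves fitted, compounds curve-classed.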
IMPase Li cell: qHTS Assay for Identifying the Cell-Membrane Permeable IMPase Inhibitors: Potentiation with Lithium | CHO-M1 cells, IP1 TR-FRET (IP-One), carbachol + lithium | Potency, µM (highest dose often 59.4 µM), for inactives: top-dose activity, negative = IMPase inhibition, usual class: inhibitors | actives 0.35% (n = 210,000) | AID 1457, 2008;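 also: IP1 builds up when IMPase is blocked and the TR-FRET signal falls; plate controls were basal vehicle for no effect and high inhibitor control for full effect; nearly all actives have a fitted effect of over 50% in size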
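Test compounds were applied to CHO-M1 cells previously cultured for 16–30 h at 2000 per well. A small lithium amount accompanied them; after 30 min at 37C, IP1 was quantified by TR-FRET.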
MBNL1-CUG inh: qHTS Assay for Inhibitors of MBNL1-poly(CUG) RNA binding; Muscleblind-like protein 1 (Homo sapiens), Q9NR56; TR-FRET MBNL1-His/biotin-(CUG)12 binding, 665/545 ratio; Potency, µM (highest dose often 57.5 µM), inactives show at the highest dose activity change, negative = inhibition, hits mostly inhibitors; actives 0.036% (n = 280,000); AID 2675, 2010; active = well fitted inhibition curve with a large enough effect in the signal ratio, with a control signal flat, not every such curve was filed as active; inconclusive = small, poorly fitted or top-dose-only effect, or effect the other way, or a change in a side signal; inactive = no such curve, though single readings can be large or run the other way; the % refers to the signal ratio
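Inhibition of protein-RNA binding appears as loss of TR-FRET between terbium anti-His antibody on MBNL1-His and streptavidin-XL665 on biotin-(CUG)12. Activity is normalized to buffer-only and uninhibited-complex controls.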
GoLoco inh red: qHTS Assay for Inhibitors of RGS12 GoLoco Motif Activity (Red Fluorophore); Guanine nucleotide-binding protein G(i) subunit alpha-1 (Homo sapiens), P63096; Gai1:RGS12 GoLoco peptide FP, rhodamine, 10 min; Potency, µM (top dose mostly 61.6 µM), inactives show at the top dose activity, negative = inhibition, actives largely listed as inhibitors; actives 0.44% (n = 230,000); AID 880, 2007; active = well fitted inhibition curve with a large enough effect, not every such curve was filed as active; inactive = no such curve, though single readings can be large or run the other way; also: nearly all actives have a fitted effect of over 30% in size
NPSR antag: qHTS Assay for Antagonists of the Neuropeptide S Receptor: cAMP Signal Transduction | Q6W5P4 | CHO-NPSR cells, cAMP TR-FRET, antagonist mode | Potency, µM (top dose mostly 38.3 µM), inactives show top-dose activity change, negative = inhibition, hits mostly inhibitors | actives 1% (n = 220,000) | AID 1461, 2008; also: nearly all actives have a fitted effect of over 50% in size
The depositor's hits bear a star; ? = inconclusive; / = not tested or not shown; ! = not active in a repeat; [ ] = another dose, or the depositor's remark. Shown is part of a subset that was picked to be rich in hits. Unless noted, calls follow the shape of the dose curve; as a rule, active = well fitted curve in the direction sought with a large enough effect; inconclusive = small, poorly fitted or top-dose-only effect, or another doubt; inactive = no such curve, though single readings can be large; an effect the other way counts as inactive or inconclusive. Unless noted, % is scaled to controls: 0 for no effect and ±100 for the full control effect; potency is read from the fitted curve at half-maximal effect.

SMILES | Tb PFK inh | IMPase Li cell | MBNL1-CUG inh | GoLoco inh red | NPSR antag
CC(=O)O[C@]1(C(C)=O)CC[C@H]2C3C=C(Cl)C4=CC(=O)[C@@H]5C[C@H]5[C@]4(C)C3CC[C@@]21C (stereo partly drawn) | / | 10% | / | -4% | 13µM*
COc1ccc(-n2c(-c3ccc(Br)cc3)c[n+]3c2CCc2ccccc2-3)cc1 | -1% | 10% | -9% | 6% | 15%
N#Cc1ccccc1Cn1cc(/C=C/[N+](=O)[O-])c2ccccc21 | 4% | 23% | 3% | 20% | ?
CCOC(=O)c1cnc2ccccc2c1Nc1cccc(C(=O)O)c1 | -4% | 7.9µM* | 14% | 2% | -58%
CN(CC(=O)Nc1ccccc1C(F)(F)F)C(=O)CSc1nc(N)cc(N)n1 | -3% | / | / | / | /
COc1ccc(/C=C2\N=C(c3ccccc3)N(c3ccc(C(=O)O)cc3)C2=O)cc1OC | 2% | / | 17% | 0% | 13µM*
COc1ccc(-c2nn(-c3ccccc3)cc2/C=N/NC(=O)c2ccc(Br)o2)cc1 | 9% | 18%[38.3 µM] | 6% | 8% | 6.3µM*
O=c1c2nccnc2[nH]c(=S)n1Cc1ccccc1 | -2% | -4% | ? | 3% | -9%
O=C1/C(=C/c2ccc([N+](=O)[O-])cc2)C=C(c2ccccc2)N1c1ccc(O)cc1 | 1% | 22%[38.3 µM] | 5% | 30% | 13µM*
Cc1cc(SCCC(=O)O)nc2ccccc12 | 1% | 11µM* | -6% | 7% | 14%[7.67 µM]
COCCCNC(=O)C1Cc2cc(S(=O)(=O)N3CCCC3)ccc2N1C(C)=O (stereo not drawn) | -4% | / | 2% | / | /
CCCCOC(=S)NC(=O)c1sc2ccccc2c1Cl | 2% | -16%[38.3 µM] | 12% | 8% | 10%[46.1 µM]
COCc1cc(=O)[nH]c2cc(NC(=O)C(C)(C)CCl)c(C)cc12 | -4% | 2%[38.3 µM] | 19% | 3% | -3%[46.1 µM]
CCOC(=O)c1ccccc1NC(=O)c1cncc(Br)c1 | 2% | 1.3µM* | ? | -25% | ?
Cc1cc(C(C)(C)C)oc1C(=O)N(CC(=O)NC1CCCC1)Cc1ccccc1Cl | 0% | 46%[38.3 µM] | -3% | 3% | 7.9µM*
COCCCN1C(=O)C(O)=C(C(=O)c2ccc(C)o2)C1c1cccc(Br)c1 (stereo not drawn) | -15% | 10µM* | 25% | 4% | 26%[46.1 µM]
CC1CCC(C(C)C)C(OCC[N+](C)(C)C)C1 (stereo not drawn) | -11% | 20% | 35% | 4µM* | 8%
COc1cc(O)c(C(=O)/C=C/c2ccccc2)c(OC)c1 | -2% | 15% | -8% | 25µM*! | -12%
COC(=O)c1c(C)[nH]c(C(=O)CN(C)CC(=O)Nc2cccc(F)c2)c1C | 2% | / | / | / | /
CCOc1ncccc1C(=O)Nc1ccc2c(c1)OCCCO2 | 0% | / | / | / | /
COc1cc(-c2nnc(COc3ccc4cc(Br)ccc4c3)o2)cc(OC)c1OC | 1% | 14µM* | 20% | 4% | 25%[46.1 µM]
O=C(NNC(=O)c1ccncc1)Nc1cccc(C(F)(F)F)c1 | 3% | / | -5% | / | /
NNc1ccc2c(C(F)(F)F)cc(C(F)(F)F)nc2n1 | -3% | -7% | ? | 22% | -1%
N#CC(C#N)=c1ccc2c(c1)N1C3=C(CCCC3)CC3CCCCC31N=2 (stereo not drawn) | -3% | 16% | 7% | 6% | 13µM*
CC(=O)C1=C(C)NC(SCC(=O)c2ccc(Cl)c(Cl)c2)=C(C#N)C1c1ccco1 (stereo not drawn) | 0% | 10%[38.3 µM] | ? | 97% | 10µM*
SMILES | Tb PFK inh | IMPase Li cell | MBNL1-CUG inh | GoLoco inh red | NPSR antag
CNc1ccnc(-c2ccccc2C(F)(F)F)n1 | / | 1% | / | 0% | /
O=C(Cc1ccc([N+](=O)[O-])cc1)Nc1cccc(C(=O)N2CCCCC2)c1 | -9% | / | / | / | /
c1ccc(CCNc2nc3ccccc3n3nnnc23)cc1 | -7% | 3.5µM* | -7% | 103% | ?
COc1ccc2c(CSc3nc4nc(C)cc(C)n4n3)cc(=O)oc2c1 | 0% | 21%[38.3 µM] | 20% | 0% | ?
C=C(C(C)=O)C(O)c1ccc2ccccc2c1 (stereo not drawn) | / | 4% | / | -4% | /
CC[n+]1c(/C=C/c2c[nH]c3ccccc23)ccc2cc(C)ccc21 | -2% | 49% | / | 214% | 13µM*
COc1ccc(C)cc1S(=O)(=O)N(CC(=O)NC1CCCC1)c1ccc(F)cc1 | -10% | / | 0% | / | /
Cc1c(CCOC(=O)c2cc([N+](=O)[O-])cc([N+](=O)[O-])c2)sc[n+]1CC(=O)c1ccccc1 | 2% | 11% | ? | -13% | 10µM*
CN(C)Cc1cc(O)c(CN(C)C)cc1O | ? | / | -14% | 4µM* | 5%
O=C(/C=C/c1cc(Br)ccc1F)OCC(=O)N1CCCC1 | 0% | / | / | / | /
COC(=O)c1sc(N2C(=O)C(O)=C(C(=O)c3ccc(C)o3)C2c2ccc(F)cc2)nc1C (stereo not drawn) | 10% | 7.9µM* | 11% | 48% | 22%[46.1 µM]
COc1ccc([C@]23Cc4ccccc4C(O2)C2=C(CCCC2=O)O3)cc1 | 1%[11.5 µM] | / | 3%[11.5 µM] | / | /
O=C(N=Nc1c(O)[nH]c2ccc(Br)cc12)c1ccccc1-n1cccc1 | -1% | 38%[38.3 µM] | ? | 6% | 13µM*
COc1ccc(C(=O)OCC(=O)c2ccc3[nH]c(=O)[nH]c3c2)c(OC)c1OC | -3% | / | / | / | /
NC(N)=NC[C@@H]1COC2(CCCCC2)O1 | / | -2% | / | 6%[21.6 µM] | /
C[C@H](CCC(=O)NCCS(=O)(=O)O)C1CC[C@H]2C3CC[C@@H]4C[C@H](O)CC[C@]4(C)C3C[C@H](O)[C@]12C (stereo partly drawn) | / | 4% | / | -2% | /
CC(C)c1ccc(N2C=Nc3ccc(C(C)C)cc3C2)cc1 | 1% | / | -3% | 0% | 7.9µM*
CCC1=C2CC[C@H]3C(=O)NC(=O)[C@H]3[C@H]2[C@@]2(C)C(=NCCOC)OC(=O)N2C1=O | / | -4% | / | 1% | /
O=C(Cc1ccccc1)NNC(=O)Nc1ccc(Cl)c(Cl)c1 | 0% | -1% | -7% | 8% | 3%
CCOc1ccc(S(=O)(=O)Nc2ccc(C(=O)NCC(c3ccccc3)N(C)C)cc2)cc1 (stereo not drawn) | -2% | / | -5% | / | /
Cc1cc(=O)n2nc(N3CCCC(C(=O)NC4CCCCC4C)C3)sc2n1 (stereo not drawn) | 5% | / | 1% | / | /
C/C(CC1CC(C)OC1=O)=N\NC(N)=S (stereo not drawn) | 0% | -14% | -8% | -13% | 49%
COC(CNC(=O)c1ccc2c3c(onc13)-c1ccccc1C2=O)OC | -9% | / | ? | 10µM* | ?

Bioassay records from PubChem BioAssay.
